# Test results published in PMC7862700, “An all-to-all approach to the identification of sequence-specific readers for epigenetic DNA modifications on cytosine”.
# Key:
# Experiment in all cases: DAPPL (digital affinity profiling via proximity ligation, sequencing); 10 mM Tris-HCl pH 7.5, 50 mM NaCl, 1 mM DTT, 4% glycerol, room temperature, 30 min; GST-TFs on glutathione beads, 16-mer random dsDNA library, 0.1% formaldehyde crosslink after washing; high values mean tight binding
# FLI1 = molecular target: T1, FLI1 (Homo sapiens, UniProt Q01543 1-452); conditions: protein: recombinant; tags: N-terminal GST; dsDNA, one strand shown
# T1 sequence: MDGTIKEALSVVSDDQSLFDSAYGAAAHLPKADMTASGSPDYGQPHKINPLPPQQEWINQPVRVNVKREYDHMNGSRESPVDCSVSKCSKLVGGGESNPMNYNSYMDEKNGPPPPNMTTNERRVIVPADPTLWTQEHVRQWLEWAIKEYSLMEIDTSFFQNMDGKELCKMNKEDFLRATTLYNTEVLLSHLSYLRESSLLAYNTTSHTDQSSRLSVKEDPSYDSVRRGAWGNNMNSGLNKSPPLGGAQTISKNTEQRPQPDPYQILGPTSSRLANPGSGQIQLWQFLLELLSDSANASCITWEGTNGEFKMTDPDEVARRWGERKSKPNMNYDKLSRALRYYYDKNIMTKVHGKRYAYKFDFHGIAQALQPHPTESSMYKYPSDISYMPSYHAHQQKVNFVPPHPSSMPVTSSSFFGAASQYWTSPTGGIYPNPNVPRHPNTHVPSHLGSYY
# Method in brief: (§1)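 The binding signal reported is, for every hexamer, its read frequency for a factor over its read frequency for the tag-only sample. Reads came from pools of yeast-expressed, GST-fused human transcription factors on glutathione beads, barcoded with DNA and mixed with that sample, which were incubated with 200 nmole of a random double-stranded 16-mer DNA library in Tris/NaCl/DTT/glycerol buffer at room temperature for 30 min. After washing, the pools were crosslinked with 0.1% formaldehyde, proximity-ligated with BsaI/T4 ligase for 1 h at 37 °C, PCR-amplified and sequenced on an Illumina NextSeq500.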
# ELK1 = molecular target: T2, ELK1 (Homo sapiens, UniProt P19419 1-428); conditions: protein: recombinant; tags: N-terminal GST; dsDNA, one strand shown
# T2 sequence: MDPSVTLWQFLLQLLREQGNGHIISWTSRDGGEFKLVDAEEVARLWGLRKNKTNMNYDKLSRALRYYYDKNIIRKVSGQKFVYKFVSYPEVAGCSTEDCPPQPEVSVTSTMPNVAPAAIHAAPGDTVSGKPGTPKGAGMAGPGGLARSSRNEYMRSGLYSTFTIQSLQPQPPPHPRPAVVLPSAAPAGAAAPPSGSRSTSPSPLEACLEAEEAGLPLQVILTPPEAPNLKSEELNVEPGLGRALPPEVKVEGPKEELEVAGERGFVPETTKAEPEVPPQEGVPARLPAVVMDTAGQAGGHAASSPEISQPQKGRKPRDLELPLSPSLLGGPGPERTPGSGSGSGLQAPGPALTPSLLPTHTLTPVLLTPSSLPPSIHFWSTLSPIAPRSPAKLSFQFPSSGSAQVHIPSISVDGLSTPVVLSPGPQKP
# Method in brief: as §1
# ELF1 = ELF1 (Homo sapiens, UniProt P32519 1-619); conditions: protein: recombinant; tags: N-terminal GST; dsDNA, one strand shown
# Method in brief: as §1
# EHF = molecular target: T3, EHF (Homo sapiens, UniProt Q9NZC4 1-300); conditions: protein: recombinant; tags: N-terminal GST; dsDNA, one strand shown
# T3 sequence: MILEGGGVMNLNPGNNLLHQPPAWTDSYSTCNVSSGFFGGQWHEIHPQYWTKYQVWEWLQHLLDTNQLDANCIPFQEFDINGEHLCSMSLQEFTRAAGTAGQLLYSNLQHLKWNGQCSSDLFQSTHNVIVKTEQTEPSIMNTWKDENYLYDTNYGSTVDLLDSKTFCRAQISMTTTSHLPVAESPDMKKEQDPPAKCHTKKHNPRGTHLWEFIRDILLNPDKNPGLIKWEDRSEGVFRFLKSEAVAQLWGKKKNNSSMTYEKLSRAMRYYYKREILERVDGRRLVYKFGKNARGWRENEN
# Method in brief: as §1
# ELK3 = molecular target: T4, ELK3 (Homo sapiens, UniProt P41970 1-407); conditions: protein: recombinant; tags: N-terminal GST; dsDNA, one strand shown
# T4 sequence: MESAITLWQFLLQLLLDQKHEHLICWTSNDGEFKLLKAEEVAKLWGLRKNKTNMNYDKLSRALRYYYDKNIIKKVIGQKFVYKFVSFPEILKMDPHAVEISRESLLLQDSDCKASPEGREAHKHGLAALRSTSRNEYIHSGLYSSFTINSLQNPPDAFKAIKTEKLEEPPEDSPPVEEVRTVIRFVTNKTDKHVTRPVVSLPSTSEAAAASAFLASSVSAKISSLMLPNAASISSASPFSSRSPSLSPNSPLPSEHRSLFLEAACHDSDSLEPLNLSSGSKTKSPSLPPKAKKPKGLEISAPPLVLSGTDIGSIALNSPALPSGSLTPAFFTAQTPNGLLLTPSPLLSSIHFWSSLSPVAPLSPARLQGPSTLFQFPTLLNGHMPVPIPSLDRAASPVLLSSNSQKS
# Method in brief: as §1
# FEV = molecular target: T5, FEV (Homo sapiens, UniProt Q99581 1-238); conditions: protein: recombinant; tags: N-terminal GST; dsDNA, one strand shown
# T5 sequence: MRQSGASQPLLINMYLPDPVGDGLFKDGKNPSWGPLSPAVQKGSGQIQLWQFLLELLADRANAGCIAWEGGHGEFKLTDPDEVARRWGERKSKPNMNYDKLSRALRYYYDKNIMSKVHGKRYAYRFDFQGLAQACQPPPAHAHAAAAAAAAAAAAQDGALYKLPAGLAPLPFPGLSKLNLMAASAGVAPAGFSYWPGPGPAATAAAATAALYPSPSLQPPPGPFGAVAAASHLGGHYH
# Method in brief: as §1
# ETV5 = ETV5 (Homo sapiens, UniProt P41161 1-510); conditions: protein: recombinant; tags: N-terminal GST; dsDNA, one strand shown
# Method in brief: as §1
# HSF1 = HSF1 (Homo sapiens, UniProt Q00613 1-529); conditions: protein: recombinant; tags: N-terminal GST; chain copies: 3; dsDNA, one strand shown
# Method in brief: as §1
# SPIC = molecular target: T6, SPIC (Homo sapiens, UniProt Q8N5J4 1-248); conditions: protein: recombinant; tags: N-terminal GST; dsDNA, one strand shown
# T6 sequence: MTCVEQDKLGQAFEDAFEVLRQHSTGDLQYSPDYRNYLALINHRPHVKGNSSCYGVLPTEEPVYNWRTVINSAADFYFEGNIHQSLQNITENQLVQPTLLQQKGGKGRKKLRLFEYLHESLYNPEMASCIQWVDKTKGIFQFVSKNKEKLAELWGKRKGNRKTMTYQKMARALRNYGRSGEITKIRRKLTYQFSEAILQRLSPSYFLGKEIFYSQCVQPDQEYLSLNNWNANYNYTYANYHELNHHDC
# Method in brief: as §1
# ELF4 = ELF4 (Homo sapiens, UniProt Q99607 1-663); conditions: protein: recombinant; tags: N-terminal GST; dsDNA, one strand shown
# Method in brief: as §1
# ELK4 = molecular target: T7, ELK4 (Homo sapiens, UniProt P28324-2 1-405); conditions: protein: recombinant; tags: N-terminal GST; dsDNA, one strand shown
# T7 sequence: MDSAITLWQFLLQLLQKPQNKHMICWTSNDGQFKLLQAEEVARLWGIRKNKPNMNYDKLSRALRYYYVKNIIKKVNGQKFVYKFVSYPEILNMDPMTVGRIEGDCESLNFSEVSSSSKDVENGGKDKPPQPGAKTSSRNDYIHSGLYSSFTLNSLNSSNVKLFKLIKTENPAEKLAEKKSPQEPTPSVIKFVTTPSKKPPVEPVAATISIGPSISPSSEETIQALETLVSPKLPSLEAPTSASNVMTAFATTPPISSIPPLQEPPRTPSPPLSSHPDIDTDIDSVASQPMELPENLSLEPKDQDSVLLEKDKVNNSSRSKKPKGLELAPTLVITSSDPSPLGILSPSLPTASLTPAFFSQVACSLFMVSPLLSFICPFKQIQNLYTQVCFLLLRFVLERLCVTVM
# Method in brief: as §1
# ETV2 = molecular target: T8, ETV2 (Homo sapiens, UniProt O00321 1-342); conditions: protein: recombinant; tags: N-terminal GST; dsDNA, one strand shown
# T8 sequence: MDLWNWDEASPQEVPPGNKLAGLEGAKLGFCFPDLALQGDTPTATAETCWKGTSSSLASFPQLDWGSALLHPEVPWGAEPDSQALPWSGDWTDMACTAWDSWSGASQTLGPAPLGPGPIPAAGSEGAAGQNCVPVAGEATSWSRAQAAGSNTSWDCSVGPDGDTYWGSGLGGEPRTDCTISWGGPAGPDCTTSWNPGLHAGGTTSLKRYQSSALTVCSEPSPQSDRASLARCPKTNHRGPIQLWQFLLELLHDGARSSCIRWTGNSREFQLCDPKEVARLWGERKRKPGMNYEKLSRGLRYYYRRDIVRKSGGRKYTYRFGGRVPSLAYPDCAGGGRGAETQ
# Method in brief: as §1
# CRX = CRX (Homo sapiens, UniProt O43186 1-299); conditions: protein: recombinant; tags: N-terminal GST; dsDNA, one strand shown
# Method in brief: as §1
# ETV1 = ETV1 (Homo sapiens, UniProt P50549 1-477); conditions: protein: recombinant; tags: N-terminal GST; dsDNA, one strand shown
# Method in brief: as §1
# ELF4, sequence (Q99607 whole entry): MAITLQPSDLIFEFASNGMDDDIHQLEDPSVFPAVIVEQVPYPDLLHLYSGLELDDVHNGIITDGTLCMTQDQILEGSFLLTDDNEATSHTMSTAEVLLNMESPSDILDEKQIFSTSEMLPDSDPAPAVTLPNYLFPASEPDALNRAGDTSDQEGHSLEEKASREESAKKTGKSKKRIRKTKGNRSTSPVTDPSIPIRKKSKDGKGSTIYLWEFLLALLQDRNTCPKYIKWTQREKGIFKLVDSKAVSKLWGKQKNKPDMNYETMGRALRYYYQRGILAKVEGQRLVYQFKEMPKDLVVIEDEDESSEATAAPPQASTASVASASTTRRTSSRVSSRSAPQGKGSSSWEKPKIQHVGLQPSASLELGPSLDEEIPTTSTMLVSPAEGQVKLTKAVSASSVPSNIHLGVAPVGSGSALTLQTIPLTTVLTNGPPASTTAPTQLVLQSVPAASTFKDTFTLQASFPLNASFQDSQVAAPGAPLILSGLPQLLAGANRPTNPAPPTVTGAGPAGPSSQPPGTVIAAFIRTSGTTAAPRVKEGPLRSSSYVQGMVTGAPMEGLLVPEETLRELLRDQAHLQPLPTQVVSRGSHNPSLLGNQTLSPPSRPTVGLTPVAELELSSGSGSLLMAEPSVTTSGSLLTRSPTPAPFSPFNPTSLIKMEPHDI
# ETV5, sequence (P41161 whole entry): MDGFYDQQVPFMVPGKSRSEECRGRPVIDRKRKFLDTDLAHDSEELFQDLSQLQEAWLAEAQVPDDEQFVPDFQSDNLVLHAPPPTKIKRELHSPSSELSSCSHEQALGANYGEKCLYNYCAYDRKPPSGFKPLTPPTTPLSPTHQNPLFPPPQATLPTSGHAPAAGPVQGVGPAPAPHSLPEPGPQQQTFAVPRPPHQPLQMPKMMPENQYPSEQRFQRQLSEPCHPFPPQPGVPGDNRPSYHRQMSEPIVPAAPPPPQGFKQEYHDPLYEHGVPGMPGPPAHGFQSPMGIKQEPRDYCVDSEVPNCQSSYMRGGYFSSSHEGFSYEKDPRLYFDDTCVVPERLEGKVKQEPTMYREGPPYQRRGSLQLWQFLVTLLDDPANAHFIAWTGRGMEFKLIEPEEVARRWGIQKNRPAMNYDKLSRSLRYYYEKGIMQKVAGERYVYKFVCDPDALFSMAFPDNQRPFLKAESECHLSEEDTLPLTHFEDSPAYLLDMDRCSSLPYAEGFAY
# CRX, sequence (O43186 whole entry): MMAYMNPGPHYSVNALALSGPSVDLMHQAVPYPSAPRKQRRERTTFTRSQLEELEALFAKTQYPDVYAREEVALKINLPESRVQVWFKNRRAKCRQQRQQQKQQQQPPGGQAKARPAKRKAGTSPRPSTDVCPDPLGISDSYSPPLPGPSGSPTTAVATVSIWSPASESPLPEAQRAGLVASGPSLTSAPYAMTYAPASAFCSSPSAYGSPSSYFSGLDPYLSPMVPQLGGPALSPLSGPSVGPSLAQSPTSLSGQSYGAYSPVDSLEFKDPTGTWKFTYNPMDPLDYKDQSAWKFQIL
# ETV1, sequence (P50549 whole entry): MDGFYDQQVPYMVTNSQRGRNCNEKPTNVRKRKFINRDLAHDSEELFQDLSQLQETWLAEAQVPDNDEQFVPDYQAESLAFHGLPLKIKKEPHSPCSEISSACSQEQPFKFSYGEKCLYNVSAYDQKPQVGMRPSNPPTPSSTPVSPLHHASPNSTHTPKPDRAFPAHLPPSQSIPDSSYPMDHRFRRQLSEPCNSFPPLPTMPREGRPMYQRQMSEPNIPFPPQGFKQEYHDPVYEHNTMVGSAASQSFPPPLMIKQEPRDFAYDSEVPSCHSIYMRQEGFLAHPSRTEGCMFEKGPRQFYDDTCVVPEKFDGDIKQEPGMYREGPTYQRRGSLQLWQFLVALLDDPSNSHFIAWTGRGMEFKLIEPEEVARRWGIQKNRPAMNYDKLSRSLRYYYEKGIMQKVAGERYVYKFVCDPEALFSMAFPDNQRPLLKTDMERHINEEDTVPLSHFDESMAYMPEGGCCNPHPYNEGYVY
# HSF1, sequence (Q00613 whole entry): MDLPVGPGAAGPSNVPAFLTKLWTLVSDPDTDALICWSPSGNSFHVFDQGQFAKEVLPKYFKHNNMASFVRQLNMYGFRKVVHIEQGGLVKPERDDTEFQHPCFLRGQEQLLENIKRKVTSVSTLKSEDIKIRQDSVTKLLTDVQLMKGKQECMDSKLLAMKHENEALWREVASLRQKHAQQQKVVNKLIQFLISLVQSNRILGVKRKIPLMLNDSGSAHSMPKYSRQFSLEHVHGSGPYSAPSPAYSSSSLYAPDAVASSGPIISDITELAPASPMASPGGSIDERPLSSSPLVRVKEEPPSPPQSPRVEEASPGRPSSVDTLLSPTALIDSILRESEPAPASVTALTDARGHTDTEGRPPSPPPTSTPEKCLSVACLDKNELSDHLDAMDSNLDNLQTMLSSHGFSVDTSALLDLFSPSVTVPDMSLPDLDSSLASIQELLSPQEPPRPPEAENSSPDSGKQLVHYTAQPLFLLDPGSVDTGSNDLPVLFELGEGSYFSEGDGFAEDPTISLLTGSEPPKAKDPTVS
# ELF1, sequence (P32519 whole entry): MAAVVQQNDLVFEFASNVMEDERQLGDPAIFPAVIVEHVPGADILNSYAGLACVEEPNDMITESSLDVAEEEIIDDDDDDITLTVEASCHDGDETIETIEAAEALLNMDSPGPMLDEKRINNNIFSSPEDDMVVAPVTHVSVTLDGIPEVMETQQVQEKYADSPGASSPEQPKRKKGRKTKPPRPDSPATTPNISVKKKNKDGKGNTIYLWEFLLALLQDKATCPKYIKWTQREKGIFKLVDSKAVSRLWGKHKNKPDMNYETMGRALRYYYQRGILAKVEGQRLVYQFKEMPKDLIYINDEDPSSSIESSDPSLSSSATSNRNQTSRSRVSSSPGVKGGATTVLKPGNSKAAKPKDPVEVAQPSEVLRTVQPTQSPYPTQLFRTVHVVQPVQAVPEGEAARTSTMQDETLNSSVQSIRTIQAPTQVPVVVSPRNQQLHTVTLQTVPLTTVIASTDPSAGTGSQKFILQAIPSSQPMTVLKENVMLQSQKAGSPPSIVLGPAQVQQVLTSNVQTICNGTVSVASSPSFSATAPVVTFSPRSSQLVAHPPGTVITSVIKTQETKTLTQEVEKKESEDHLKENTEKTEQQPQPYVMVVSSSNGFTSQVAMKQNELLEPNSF
sequence,measurement,setting,value
TTGGCT,binding signal,FLI1,"1.15 fold enrichment (6-mer frequency, TF over GST control)"
same,binding signal,ELK1,"1.07 fold enrichment (6-mer frequency, TF over GST control)"
same,binding signal,ELF1,"1.13 fold enrichment (6-mer frequency, TF over GST control)"
same,binding signal,EHF,"1.12 fold enrichment (6-mer frequency, TF over GST control)"
same,binding signal,ELK3,"1 fold enrichment (6-mer frequency, TF over GST control)"
same,binding signal,FEV,"1.17 fold enrichment (6-mer frequency, TF over GST control)"
same,binding signal,ETV5,"1.05 fold enrichment (6-mer frequency, TF over GST control)"
same,binding signal,HSF1,"1.03 fold enrichment (6-mer frequency, TF over GST control)"
same,binding signal,SPIC,"1.02 fold enrichment (6-mer frequency, TF over GST control)"
same,binding signal,ELF4,"1.08 fold enrichment (6-mer frequency, TF over GST control)"
same,binding signal,ELK4,"1.21 fold enrichment (6-mer frequency, TF over GST control)"
same,binding signal,ETV2,"1.07 fold enrichment (6-mer frequency, TF over GST control)"
same,binding signal,CRX,"1.33 fold enrichment (6-mer frequency, TF over GST control)"
same,binding signal,ETV1,"1.02 fold enrichment (6-mer frequency, TF over GST control)"
